According to PubChem BioAssay AID602123 (The Scripps Research Institute Molecular Screening Center, 2011):
Out of some 360,000 compounds screened, about 1,500 (0.42%) were called active. The list comes from a sample in which actives are over-represented; it also holds similar structures and randomly drawn compounds. Unmarked numbers belong to inactive results. Cut-off read from the data, not from the text of the source: active = inhibition above about 13% (passing the limit was not always enough); inactive = the rest.

biological target: Lon protease (Escherichia coli (strain K12)) (UniProt P0A9M0); assay: inhibitors of E. coli Lon protease, primary screen, biochemical, fluorescence polarization (AID 602123);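 note: 0% = enzyme with probe and DMSO and 100% = no enzyme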; conditions: purified E. coli Lon protease, at 7.94 µM, active compounds read high
Sequence (P0A9M0 whole entry, looked up): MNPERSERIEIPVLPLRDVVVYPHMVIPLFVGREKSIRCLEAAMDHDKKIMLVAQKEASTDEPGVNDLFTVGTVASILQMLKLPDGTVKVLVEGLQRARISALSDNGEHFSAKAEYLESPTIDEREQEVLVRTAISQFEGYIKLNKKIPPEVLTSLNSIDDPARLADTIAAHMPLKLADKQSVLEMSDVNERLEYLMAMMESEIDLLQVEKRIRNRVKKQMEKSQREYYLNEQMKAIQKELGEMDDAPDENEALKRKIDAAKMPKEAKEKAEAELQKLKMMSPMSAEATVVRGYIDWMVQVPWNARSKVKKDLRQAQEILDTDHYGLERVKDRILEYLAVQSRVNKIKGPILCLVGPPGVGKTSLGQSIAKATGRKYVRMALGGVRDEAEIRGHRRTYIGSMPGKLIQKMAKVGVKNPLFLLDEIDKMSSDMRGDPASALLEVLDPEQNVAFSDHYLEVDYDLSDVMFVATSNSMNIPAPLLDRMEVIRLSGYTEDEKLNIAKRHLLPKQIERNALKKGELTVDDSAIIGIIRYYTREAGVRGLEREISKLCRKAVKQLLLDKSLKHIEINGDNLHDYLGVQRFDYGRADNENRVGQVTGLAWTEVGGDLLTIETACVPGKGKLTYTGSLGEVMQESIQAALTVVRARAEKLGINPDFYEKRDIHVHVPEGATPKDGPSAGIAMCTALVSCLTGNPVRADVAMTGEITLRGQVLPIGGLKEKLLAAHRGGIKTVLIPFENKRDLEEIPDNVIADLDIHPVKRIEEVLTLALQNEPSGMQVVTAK

SMILES | inhibition
CC(NC(=S)Nc1ccc(S(N)(=O)=O)cc1)c1ccc2c(c1)OCO2 (stereo unspecified) | 4.89%
CCCS(=O)(=O)N1CCC(C(=O)NCCCN(C)Cc2ccccc2)CC1 | -3.31%
COc1cc(NC(=O)Nc2ccc(C)cc2)cc([N+](=O)[O-])c1 | -13%
Oc1ccc(N=Cc2sc3ccccc3c2Cl)cc1 | 32.3% (active)
N#CC1=C(N)OC2=C(C(=O)CCC2)C1C1CC=CCC1 (stereo unspecified) | 20% (active)
COc1ccc(C2c3ccc(O)cc3Oc3ncn(CCCO)c(=N)c32)cc1OC (stereo unspecified) | 58.2% (active)
O=C(Nc1ccn(Cc2ccccc2)n1)c1n[nH]c([N+](=O)[O-])c1Cl | 1.99%
C=CCc1cccc2cc(C(=O)Nc3ccc(NC(C)=O)cc3)c(=O)oc12 | -3.06%
CSc1ncccc1C(=O)Nc1nc2ccc(F)cc2s1 | 7.17%
O=C1C=C(NCCNc2c(F)c(F)c(CO)c(F)c2F)CCC1 | 16.1% (active)
Cc1cccn2c(=O)c3cc(C#N)c(=O)n(CCCN4CCOCC4)c3nc12 | -13.8%
COc1ccc(C2C3=C(OC(C)=O)c4ccccc4C3=Nc3c2c(=O)n(C)c(=O)n3C)cc1 (stereo unspecified) | -3.27%
CCn1c(CNC(=O)c2cc(OC)c(OC)c(OC)c2)cc2cc(C)ccc21 | -10.1%
CC1Cc2cc(/C(O)=C3\C(=O)C(=O)N(Cc4cccnc4)C3c3ccccc3F)ccc2O1 (stereo unspecified) | -8.03%
Cc1ccc2nc(N3C(=O)C(O)=C(C(=O)c4ccco4)C3c3cccc(O)c3)sc2c1 (stereo unspecified) | -1.95%
COc1ccc(C2CC(c3cccs3)Nc3nnnn32)cc1 (stereo unspecified) | -1.58%
O=C(CSc1n[nH]c(-c2cccnc2)n1)Nc1ccnc2ccccc12 | -1.63%
COc1ccc(-c2onc3ccc(C(C)=O)cc23)cc1 | 97% (active)
O=C(CNC(=O)c1ccccc1F)OCC(=O)c1c[nH]c2ccccc12 | -11.7%
CCc1ccccc1NC(=O)CSc1nnc(CCNC(=O)OC(C)(C)C)o1 | 3.77%
O=C(/C=C/c1cccc(C(F)(F)F)c1)N1CCN(c2ccccn2)CC1 | 8.73%
Cc1ccc(C(=O)OCC(=O)NCc2cc(C)c(O)c(C)c2)cc1S(=O)(=O)N1CCCCC1 | -7.17%
N#Cc1cc([N+](=O)[O-])ccc1NCC1CCCO1 (stereo unspecified) | 7.82%

SMILES | inhibition
CC(C)n1c(O)c(N=Nc2ccccn2)c2ccccc21 | -4.1%
Cn1nc(C(F)(F)F)c2cc(NC(=O)OCC(C)(C)C)sc21 | -3.72%
NC1=C([N+](=O)[O-])C(c2ccccc2)C2=C(CCCC2=O)O1 (stereo unspecified) | -4.86%
CCCCn1c(=S)[nH]c2cc(S(=O)(=O)N3CCCCC3)ccc21 | -10.8%
CCOc1cc(S(=O)(=O)NC2CC(C)(C)NC(C)(C)C2)ccc1F | -9.09%
CN1/C(=c2/s/c(=C3/C(=O)N(c4ccccc4)NC3=Nc3ccccc3)n(C)c2=O)C(C)(C)c2ccccc21 | -167%
CC(C)(C)OC(=O)N1CCC(C(=O)NNC(=O)c2ccc(Cl)cc2Cl)CC1 | -1.59%
O=c1oc2ccccc2c(CNc2ccccc2)c1[N+](=O)[O-] | -5.51%
O=C(C1=C(O)C(=O)N(Cc2ccccc2)C1c1cccnc1)c1ccco1 (stereo unspecified) | -4.41%
CC(=O)Nc1ccc(NC(=S)NC(=O)c2ccc([N+](=O)[O-])c(C)c2)cc1 | -3.89%
CC(C)NC(=O)N1Cc2cc(C(=O)NCC(F)(F)F)nc(-c3cccc(-c4cc5ccccc5o4)c3)c2[C@@H]1CCO | 1.84%
O=C1c2cccc3c([N+](=O)[O-])ccc(c23)C(=O)N1CC1CCCO1 (stereo unspecified) | 25.4% (active)
COc1ccccc1C(=O)NCCC(=O)NC(C)CCc1ccccc1 (stereo unspecified) | 2.26%
COc1cc(OC)cc(C(=O)NNC(=O)Cc2cccs2)c1 | -9.81%
Cc1ccc(-c2nc3c(C)cc(Br)cn3c2Cc2ccccc2)cc1 | -0.26%
CCOC(=O)N1CCN(C(=O)C[C@@H]2C[C@@]3(C(=O)OC)CCCCC=C3N(CCC3=CCCCC3)C2=O)CC1 | 4.15%
COc1ccc(C)cc1S(=O)(=O)Nc1cc2c3c(c1)CCC(=O)N3CCC2 | 0.26%
CC(C)(C)C(=O)c1c(N)[nH]c(C(=O)c2ccccc2)c1-c1ccc(F)cc1 | -14.5%
CCN(CC)C(=O)CN(c1cccc(OC)c1)S(=O)(=O)c1ccc(C)cc1 | -0.24%
CCCN1C(=O)C(NC(C)=O)c2cc(OC)ccc21 (stereo unspecified) | 16.3% (active)
O=C(CCCn1c(=O)oc2ccccc21)Nc1cccnc1 | 0.74%
CCCOn1c(-n2nc(C)cc2C)nc2ccccc2c1=O | -4.29%
CC1(C)C(c2cccs2)=[N+]([O-])C2(CCCCC2=O)N1O (stereo unspecified) | -3.06%

SMILES | inhibition
N#Cc1c(N)nc2c3c(sc(=N)c2c1N)NC(=O)CC3c1ccccc1Cl (stereo unspecified) | -13.5%
Cc1ccc(S(=O)(=O)CCC(=O)OCC(=O)N(C)Cc2ccccc2)cc1 | 5.85%
Cc1nn(C)c(C)c1CN(C(=O)CCc1nnc(Cc2c[nH]c3ccccc23)o1)C(C)C | 12.7%
CCCc1cc(=O)[nH]c(SCC(=O)Nc2ccc(S(=O)(=O)N3CCCC3)cc2)n1 | -14.4%
COc1cccc2sc(N(CCCN(C)C)C(=O)CCS(=O)(=O)c3ccccc3)nc12 | 22.5% (active)
O=C(COC(=O)CCc1c[nH]c(=O)[nH]1)Nc1ccccc1Cl | 25.7% (active)
COc1ccc2oc(C(=O)NCC(Cc3ccccc3)N(C)C)c(C)c2c1 (stereo unspecified) | 1.71%
O=C(COC(=O)c1ccccc1C(=O)N1CCN(c2ccccc2)CC1)NCc1ccccc1 | 23% (active)
CN1c2ccc(C=O)c3c(C=O)ccc(c23)N(C)C1(C)C | 117% (active)
CCOc1ccc(NC(=O)C2CCN(C(=O)N3CCOc4ccccc43)CC2)cc1 | -11.2%
COC(=O)c1cc(NC(=O)c2cc(C(C)(C)C)nn2Cc2cccc(C)c2)ccc1N1CCOCC1 | 7.4%
CSc1ncccc1C(=O)NCC(c1ccco1)N1CCCCC1 (stereo unspecified) | 2.84%
O=C(C1CCCO1)N1CCN(C(=S)NC2CC2)CC1 (stereo unspecified) | -2.14%
CN(C)c1ccc(Nc2c3c4c(cccc4n(C)c2=O)C(=O)c2ccccc2-3)cc1 | 48.2% (active)
Cc1ccc(N=C2SCCCN2C(=O)c2cccc(N3C(=O)CCC3=O)c2)cc1Cl | 1.67%
Cc1cc2nc3c(=O)n(Cc4ccccc4)c(=O)[nH]c3nc2cc1N | 182% (active)
CCOC(=O)C(C(=O)c1ccccc1)C(c1ccccc1)c1nccc2ccccc12 (stereo unspecified) | -5.25%
Cc1ccccc1Nc1nc(N)nc(CSc2nnc3ccccn23)n1 | 7.49%
COc1ccc(Cl)cc1-n1c(C)cc(C(=O)OCC(=O)N2CC(=O)Nc3ccccc32)c1C | 7.08%
CCOC(=O)N1CCC(NC(=O)Cc2cn(C)c3ccccc23)CC1 | 15.9% (active)
C[C@H](CO)N1C[C@H](C)[C@@H](CN(C)C(=O)c2cccc(F)c2)Oc2cc(-c3cncnc3)ccc2S1(=O)=O | -3.93%
COc1ccc(NC(=O)CC2C(=O)OCC3CCCCN32)cc1Cl (stereo unspecified) | 1.67%
Cc1ccc(C=O)c([B-](F)(F)F)c1 | -1.79%

SMILES | inhibition
CCNc1nc(N)nc(-c2cc(Cl)ccc2OC)n1 | -13.4%
CCN(CCNC(=O)C1=C(C)C(=O)OC12CCC(C)CC2)c1ccccc1 (stereo unspecified) | 2.56%
O=S(=O)(/N=C(/Nc1ccccc1)c1ccccc1)c1cccs1 | 5.92%
COC(=O)CSc1ccc2nnc(CCNS(=O)(=O)c3ccc(C)cc3)n2n1 | -1.61%
Nc1ccc2nc3c(=O)[nH]c(=S)[nH]c3nc2c1 | 182% (active)
COCC(C)NC(=O)CSc1nc2nn(-c3ccccc3)c(=O)c-2c2n1CCCCC2 (stereo unspecified) | 8.05%
CCCCCc1ccc(-c2ccc(C(=O)O)cc2)nc1 | -2.2%
COc1cccc(N(CC(=O)NCc2ccccc2)C(=O)CCC(=O)Nc2nccs2)c1 | -5.92%
Cc1ccc(S(=O)(=O)N2CCN(C(=O)CSc3cc(C)ccc3C)CC2)c(C)c1 | 1.59%
O=C(Nc1ccc(Br)cc1F)C1CC(=O)N(C2CCCCC2)C1 (stereo unspecified) | -9.6%
CCCCOP(=O)(c1ccc(N(C)C)cc1)C(O)c1cc(OC)ccc1OC (stereo unspecified) | 9.34%
Cc1cnc(CN(C)C(=O)C2CCC(=O)N(CCc3cccc(F)c3)C2)[nH]1 (stereo unspecified) | 0.28%
O=C(OC1CCOC1=O)c1ccc(-c2nc3ccccc3s2)s1 (stereo unspecified) | -3.38%
O=C1C2C3C=CC(C4CC34)C2C(=O)N1/N=C/c1ccc(-c2ccccc2[N+](=O)[O-])o1 (stereo unspecified) | 15.8% (active)
COc1ccccc1Oc1ccc(N2CC(C(=O)OCC(=O)c3ccc(F)cc3)CC2=O)cc1 (stereo unspecified) | 2.52%
O=C(NCCOc1cccnc1)c1ccc(OC2CCN(Cc3ccccn3)CC2)cc1 | 6.74%
COc1cc(C(=O)Nc2ncccc2C)ccc1OCC(=O)N1CCOCC1 | -2.64%
Cc1ccc(NC(=O)Cc2nnc(SCC(=O)Nc3nncs3)n2C)cc1 | 45.4% (active)
CCc1cc(=O)oc2cc(C)cc(OCC(=O)N3CCC[C@@H]3C(=O)O)c12 | 3.5%
COC(=O)c1ccccc1N=NNc1ccc([N+](=O)[O-])cc1 | -9.1%
CSCCC(NS(=O)(=O)/C=C/c1ccccc1)C(=O)N1CCC(C)CC1 (stereo unspecified) | -1.94%
CCN(CCCCOC(=O)c1ccc(OC)c(OC)c1)C(C)Cc1ccc(OC)cc1 (stereo unspecified) | -2.66%
